Inconclusive results are not listed. Where a call stands in place of a potency, no number is given. Activity calls are given as the source filed them. Calls come from the whole dose curve; as a rule, active = well fitted curve in the direction sought with a large enough effect; inconclusive = small, poorly fitted or top-dose-only effect, or another doubt; inactive = no such curve, though single readings can be large; an effect the other way counts as inactive or inconclusive. Where a SMILES comes first, the peptide text is derived from it. [ ]: non-standard residue; d: D form. pGlu = O=C1CC[C@@H](C(=O)O)N1
Key:
[1] = qHTS of pediatric cancer cell lines to identify multiple opportunities for drug repurposing: Primary screen for SK-N-MC cells (AID 1347093); conditions: SK-N-MC viability, CellTiter-Glo luminescence, 48 h; series mostly up to 46 µM; note: potency is the fitted concentration of half-maximal effect
Method in brief: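 Metabolically active cells were quantified by ATP-dependent luminescence (CellTiter-Glo, 15 min at room temperature) following 48 h treatment. Cells had been plated at 500-1,000 per well and settled for 5 h beforehand.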

[2] = qHTS of pediatric cancer cell lines to identify multiple opportunities for drug repurposing: Primary screen for BT-37 cells (AID 1347094); conditions: BT-37 viability, CellTiter-Glo luminescence, 48 h; series mostly up to 57.3 µM; note: potency is the fitted concentration of half-maximal effect
Method in brief: (§1)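 CRCs from 8- or 11-point titrations (lowest final 0.59 nM NPC, 0.78 nM MIPE). Cell viability: CellTiter-Glo after 48 h incubation, 15 min room-temperature development, luminescence imaging.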

[3] = qHTS of pediatric cancer cell lines to identify multiple opportunities for drug repurposing: Primary screen for NB-EBc1 cells (AID 1347095); conditions: NB-EBc1 neuroblastoma viability, CellTiter-Glo luminescence, 48 h; series mostly up to 46 µM; note: potency is the fitted concentration of half-maximal effect
Method in brief: as §1

[4] = qHTS of pediatric cancer cell lines to identify multiple opportunities for drug repurposing: Primary screen for U-2 OS cells (AID 1347096); conditions: U-2 OS viability, CellTiter-Glo luminescence, 48 h; series mostly up to 46 µM; note: nearly all actives have a fitted effect of over 50% in size; note: potency is the fitted concentration of half-maximal effect
Method in brief: (§2)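 Cells (500-1,000/well) in growth media were settled 5 h at 37 degrees C, then given compounds for 48 h. Viability was read as CellTiter-Glo luminescence. Primary runs used MIPE at 11 points (0.78 nM-46 µM) and NPC at 8 points (0.59 nM-46 µM); follow-ups used 11 points.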

[5] = qHTS of pediatric cancer cell lines to identify multiple opportunities for drug repurposing: Primary screen for Saos-2 cells (AID 1347097); conditions: Saos-2 viability, CellTiter-Glo ATP luminescence, 48 h; series mostly up to 46 µM; note: nearly all actives have a fitted effect of over 40% in size; note: potency is the fitted concentration of half-maximal effect
Method in brief: as §1

[6] = qHTS of pediatric cancer cell lines to identify multiple opportunities for drug repurposing: Primary screen for SK-N-SH cells (AID 1347098); conditions: SK-N-SH viability, CellTiter-Glo luminescence, 48 h; series mostly up to 57 µM; note: nearly all actives have a fitted effect of over 65% in size; note: potency is the fitted concentration of half-maximal effect
Method in brief: (§3)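 Cells (500-1,000/well) rested 5 h, then received compounds for 48 h; metabolically active cells were measured by CellTiter-Glo luminescence. Final concentrations spanned up to 46 µM (MIPE, 11-point) or 0.59 nM-46 µM (NPC, 8-point) in primary screens, 11-point in follow-ups.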

[7] = qHTS of pediatric cancer cell lines to identify multiple opportunities for drug repurposing: Primary screen for NB1643 cells (AID 1347099); conditions: NB1643 neuroblastoma viability, CellTiter-Glo luminescence, 48 h; series mostly up to 46 µM; note: nearly all actives have a fitted effect of over 50% in size; note: potency is the fitted concentration of half-maximal effect
Method in brief: as §1

[8] = qHTS of pediatric cancer cell lines to identify multiple opportunities for drug repurposing: Primary screen for LAN-5 cells (AID 1347100); conditions: LAN-5 neuroblastoma viability, CellTiter-Glo luminescence, 48 h; series mostly up to 46 µM; note: potency is the fitted concentration of half-maximal effect
Method in brief: as §2

[9] = qHTS of pediatric cancer cell lines to identify multiple opportunities for drug repurposing: Primary screen for BT-12 cells (AID 1347101); conditions: BT-12 viability, CellTiter-Glo luminescence, 48 h; series mostly up to 57.3 µM; note: nearly all actives have a fitted effect of over 25% in size
Method in brief: as §3

[10] = qHTS of pediatric cancer cell lines to identify multiple opportunities for drug repurposing: Primary screen for Rh18 cells (AID 1347102); conditions: Rh18 rhabdomyosarcoma viability, CellTiter-Glo luminescence, 48 h; series mostly up to 46 µM; note: nearly all actives have a fitted effect of over 65% in size; note: potency is the fitted concentration of half-maximal effect
Method in brief: as §2

| SMILES | Potency [1] | Potency [2] | Potency [3] | Potency [4] | Potency [5] | Potency [6] | Potency [7] | Potency [8] | Potency [9] | Potency [10] |
| --- | --- | --- | --- | --- | --- | --- | --- | --- | --- | --- |
| CN1Cc2cc(C(=O)N3CCC(C4CCNCC4)CC3)ccc2NC(CC(=O)O)C1=O (stereo not given) | inactive | inactive | inactive | inactive | inactive | inactive | inactive | inactive | inactive | inactive |
| O=C(CCCl)NCCc1ccccc1 | inactive | inactive | inactive | inactive | inactive | inactive | inactive | inactive | – | inactive |
| COc1c(N2C[C@@H]3CCCN[C@@H]3C2)c(F)cc2c(=O)c(C(=O)O)cn(C3CC3)c12 | inactive | inactive | inactive | inactive | inactive | inactive | inactive | inactive | inactive | inactive |
| Nc1ccc(C(=O)N2CC3CC(CN(Cc4ccccc4)C3)C2)cc1 | inactive | inactive | inactive | inactive | inactive | inactive | inactive | inactive | inactive | inactive |
| COc1ccc2c(c1)c(CC(=O)OC/C=C(\C)CC/C=C(\C)CCC=C(C)C)c(C)n2C(=O)c1ccc(Cl)cc1 | inactive | inactive | inactive | inactive | inactive | inactive | inactive | inactive | inactive | inactive |
| CCCCCCCC(=O)[O-].CCCCCCCC(=O)[O-].[Zn+2] | inactive | inactive | inactive | inactive | inactive | inactive | inactive | inactive | inactive | inactive |
| O=[N+]([O-])c1cncn1CCN1CCOCC1 | inactive | inactive | inactive | inactive | inactive | inactive | inactive | inactive | inactive | inactive |
| Nc1ncnc2c1ncn2Cc1c(F)cccc1Cl | inactive | inactive | inactive | inactive | inactive | inactive | inactive | inactive | inactive | inactive |
| CN(C)C(=O)CNC(=O)Cc1ccccc1 | inactive | inactive | inactive | inactive | inactive | inactive | inactive | inactive | inactive | inactive |
| O=C1Cc2cc(Cl)ccc2N1 | inactive | inactive | inactive | inactive | inactive | inactive | inactive | inactive | inactive | inactive |
| CSCC[C@H](NC(=O)[C@H](Cc1c[nH]c2ccccc12)NC(=O)CCNC(=O)OC(C)(C)C)C(=O)N[C@@H](CC(=O)O)C(=O)N[C@@H](Cc1ccccc1)C(N)=O | inactive | inactive | inactive | inactive | inactive | inactive | inactive | inactive | inactive | inactive |
| CCCCC(CC)CNC(=O)CC(C)OC(=O)CCC(=O)O (stereo not given) | inactive | inactive | inactive | inactive | inactive | inactive | inactive | inactive | inactive | inactive |
| CCCc1c2oc(C(=O)O)cc(=O)c2cc2c(=O)cc(C(=O)O)n(CC)c12 | inactive | inactive | inactive | inactive | inactive | inactive | inactive | inactive | inactive | inactive |
| O=C(CCCl)NCc1ccccc1 | inactive | inactive | inactive | inactive | inactive | inactive | inactive | inactive | inactive | inactive |
| CO[C@@H]1[C@@H](OC)[C@H](C)[C@@](O)(CC(=O)O)O[C@H]1[C@H](C)[C@H]1O[C@@]2(CC[C@@](C)([C@H]3CC[C@@](C)([C@@H]4O[C@@H]([C@H]5O[C@](C)(O)[C@H](C)C[C@@H]5C)C[C@@H]4OC4C[C@H](OC)[C@@H](OC)[C@H](C)O4)O3)O2)C[C@H](O)[C@H]1C (stereo not given in full) | 188 nM (active) | 389 nM (active) | 266 nM (active) | 8.41 µM (active) | 5.31 µM (active) | 2.44 µM (active) | 841 nM (active) | 1.06 µM (active) | – | 3.76 µM (active) |
| Cc1cnc(NS(=O)(=O)c2ccc(N)cc2)nc1 | inactive | inactive | inactive | inactive | inactive | inactive | inactive | inactive | – | inactive |

| SMILES | Potency [1] | Potency [2] | Potency [3] | Potency [4] | Potency [5] | Potency [6] | Potency [7] | Potency [8] | Potency [9] | Potency [10] |
| --- | --- | --- | --- | --- | --- | --- | --- | --- | --- | --- |
| CN=C(N)NC(=O)Nc1c(C)cccc1C | inactive | inactive | inactive | inactive | inactive | inactive | inactive | inactive | inactive | inactive |
| CCNC(=O)[C@@H]1CCCN1C(=O)[C@H](CCCN=C(N)N)NC(=O)[C@H](CC(C)C)NC(=O)CNC(=O)[C@H](Cc1ccc(O)cc1)NC(=O)[C@H](CO)NC(=O)[C@H](Cc1c[nH]c2ccccc12)NC(=O)[C@H](Cc1cnc[nH]1)NC(=O)[C@@H]1CCC(=O)N1 ([pGlu]HWSYGLRP-NHEt) | inactive | inactive | inactive | inactive | inactive | inactive | inactive | inactive | inactive | inactive |
| O=C(O)c1cn(C2CC2)c2cc(Cl)c(F)cc2c1=O | inactive | inactive | inactive | inactive | inactive | inactive | inactive | inactive | – | inactive |
| CCCCNc1ccc(C(=O)OCCN(CC)CC)cc1 | inactive | inactive | inactive | inactive | inactive | inactive | inactive | inactive | inactive | inactive |
| CCc1cccc2c(CCO)c[nH]c12 | inactive | inactive | inactive | inactive | inactive | inactive | inactive | inactive | inactive | inactive |
| Cc1onc(-c2ccccc2)c1C(=O)Cl | inactive | inactive | inactive | inactive | inactive | inactive | inactive | inactive | inactive | inactive |
| Cc1cc(C(C)(C)C)c(O)c(C(C)(C)C)c1 | inactive | inactive | inactive | inactive | inactive | inactive | inactive | inactive | inactive | inactive |
| CNC(=O)c1c(I)c(NC(C)=O)c(I)c(C(=O)O)c1I | inactive | inactive | inactive | inactive | inactive | inactive | inactive | inactive | inactive | inactive |
| N#CC1(c2ccc(F)cc2)CCC(=O)CC1 | inactive | inactive | inactive | inactive | inactive | inactive | inactive | inactive | – | inactive |
| CC(C)(C)C(=O)OCOC(=O)C1N2C(=O)CC2S(=O)(=O)C1(C)C (stereo not given) | inactive | inactive | inactive | inactive | inactive | inactive | inactive | inactive | inactive | inactive |
| CCCCOC(=O)CCCCCCCCC(=O)OCCCC | inactive | inactive | inactive | inactive | inactive | inactive | inactive | – | inactive | inactive |
| CC(C)NCCCC1(C(N)=O)c2ccccc2-c2ccccc21 | inactive | inactive | inactive | inactive | inactive | inactive | inactive | inactive | – | inactive |
| CCOc1ncc(F)c(=O)[nH]1 | inactive | inactive | inactive | inactive | inactive | inactive | – | inactive | inactive | inactive |
| O=C(O)[C@H](O)[C@@H](O)[C@H](O[C@@H]1O[C@H](CO)[C@H](O)[C@H](O)[C@H]1O)[C@H](O)CO | inactive | inactive | inactive | inactive | inactive | inactive | inactive | – | inactive | inactive |
| CCOC(=O)OCC/C(SC(=O)OCC)=C(\C)N(C=O)Cc1cnc(C)nc1N | inactive | inactive | inactive | inactive | inactive | inactive | – | inactive | inactive | inactive |
